Measurements: article PMC8384837, “Expanding the binding specificity for RNA recognition by a PUF domain”

Key:
Assay in all cases: yeast three-hybrid, YBZ-1, SC-Leu-His + 0.5 mM 3-AT, 4 days
Conditions in all cases: tags: N-Gal4 AD-HA kept; label: inside an RPR1-promoter hybrid RNA with tandem MS2 sites; ssRNA
PUM1 PUF domain R1-RCL = PUM1 PUF domain R1-RCL (Homo sapiens, UniProt Q14671 828-1176, S863R;R864C;Q867L)
Summary of the method: (§1)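 The interaction score is the logarithmic change in variant frequency from input to selection. It uses log2, with a pseudocount of 1 for absent variants, and frequencies came from PCR-amplified, Illumina-sequenced repeat regions. The libraries were Pumilio-1 PUF domains randomized at the three base-contacting residues per repeat, co-expressed with matching RNA elements in strain YBZ-1 (LexA–MS2 coat fusion, HIS3 reporter). Plating lasted four days on SC-Leu (input) or SC-Leu-His + 0.5 mM 3-AT (selection).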

PUM1 PUF domain R1-LRR = PUM1 PUF domain R1-LRR (Homo sapiens, UniProt Q14671 828-1176, S863L;Q867R)
Summary of the method: as §1

PUM1 PUF domain R1-SVR = PUM1 PUF domain R1-SVR (Homo sapiens, UniProt Q14671 828-1176, R864V;Q867R)
Summary of the method: as §1

PUM1 PUF domain R1-KPC = PUM1 PUF domain R1-KPC (Homo sapiens, UniProt Q14671 828-1176, S863K;R864P;Q867C)
Summary of the method: as §1

PUM1 PUF domain R4-FGR = PUM1 PUF domain R4-FGR (Homo sapiens, UniProt Q14671 828-1176, N971F;H972G;Q975R)
Summary of the method: as §1

PUM1 PUF domain R5-QLS = PUM1 PUF domain R5-QLS (Homo sapiens, UniProt Q14671 828-1176, C1007Q;R1008L;Q1011S)
Summary of the method: as §1

Chain of PUM1 PUF domain R5-QLS (Q14671 828-1176 C1007Q/R1008L/Q1011S): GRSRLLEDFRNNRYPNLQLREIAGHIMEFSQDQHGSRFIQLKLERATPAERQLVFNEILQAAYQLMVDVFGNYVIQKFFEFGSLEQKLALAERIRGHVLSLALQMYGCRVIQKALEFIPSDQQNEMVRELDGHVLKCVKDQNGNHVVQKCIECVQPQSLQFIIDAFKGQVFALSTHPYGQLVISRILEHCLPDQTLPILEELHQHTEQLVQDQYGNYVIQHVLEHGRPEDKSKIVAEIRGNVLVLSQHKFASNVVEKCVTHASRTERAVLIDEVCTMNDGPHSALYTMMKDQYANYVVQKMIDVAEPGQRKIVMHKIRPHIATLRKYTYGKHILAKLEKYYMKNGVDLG
Chain of PUM1 PUF domain R4-FGR (Q14671 828-1176 N971F/H972G/Q975R): as the sequence (Q14671 828-1176 C1007Q/R1008L/Q1011S) above, with N144F, H145G, Q148R, Q180C, L181R, S184Q counted along it

Q: With “GGCUAGAACUAGUGGAUCCCCCGGCGCCCGGCGGCUCGAGCCCGGGUAAGUGUAAAUCGUCUGCAUGCCGCCGGGCGCCAUGCCUGCAGGUCGACUCUAGAAAACAUG” as the sequence, how does the binding signal (PUM1 PUF domain R1-RCL) read?
A: 3.05 log2 enrichment (interaction score)

Q: What about the binding signal (PUM1 PUF domain R1-LRR) of the same sequence?
A: 2.97 log2 enrichment (interaction score)

Q: What about the binding signal (PUM1 PUF domain R1-SVR) of the same sequence?
A: 3.35 log2 enrichment (interaction score)

Q: “GGCUAGAACUAGUGGAUCCCCCGGCGCCCGGCGGCUCGAGCCCGGGUAAGUGUAAAUUGUCUGCAUGCCGCCGGGCGCCAUGCCUGCAGGUCGACUCUAGAAAACAUG” was tested. Which binding signal (PUM1 PUF domain R1-KPC) did it give?
A: 4.34 log2 enrichment (interaction score)

Q: What about the binding signal (PUM1 PUF domain R1-LRR) of the same sequence?
A: 2.97 log2 enrichment (interaction score)

Q: How did the binding signal (PUM1 PUF domain R4-FGR) turn out when “GGCUAGAACUAGUGGAUCCCCCGGCGCCCGGCGGCUCGAGCCCGGGUAAGUGUACAUAGUCUGCAUGCCGCCGGGCGCCAUGCCUGCAGGUCGACUCUAGAAAACAUG” was run?
A: 2.88 log2 enrichment (interaction score)

Q: With “GGCUAGAACUAGUGGAUCCCCCGGCGCCCGGCGGCUCGAGCCCGGGUAAGUGUGAAUAGUCUGCAUGCCGCCGGGCGCCAUGCCUGCAGGUCGACUCUAGAAAACAUG” as the sequence, how does the binding signal (PUM1 PUF domain R5-QLS) read?
A: 2.16 log2 enrichment (interaction score)
